Bioassay records as filed in PubChem.
SNCA viab count: counter-screen for SNCA expression inhibitors: cell viability | 150,000 tested, 0.12% active | HEK-293-SNCA-luc viability, GF-AFC fluorescence, 24 h | Potency, µM (doses to about 57.1 µM), inactives show at the top dose activity change, negative = cytotoxicity, hits mostly cytotoxic;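 note: potency is the fitted concentration of half-maximal effect; 0% = DMSO-treated cells and -100% = medium-only wells without cells; nearly all actives have a fitted effect of over 30% in size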
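Cytotoxicity counterscreen: after 24 h compound treatment of genome-edited SNCA-luciferase HEK-293 cells, live-cell protease substrate GF-AFC read by fluorescence after 30 min; activity scaled between DMSO (0%) and medium-only (-100%), curves Hill-fitted.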
IP6K1 inhibitor: IP6K1 kinase inhibition; Q92551; IP6K1 kinase, ADP-Glo luminescence, 2 h; active compounds read low; activity change, % (series mostly up to about 58 µM); 140,000 tested, 0.81% active; in the data active = activity change below about -25%; note: % is set by controls: 0 for no effect and ±100 for the full control effect
Target sequence (Q92551 whole entry, looked up): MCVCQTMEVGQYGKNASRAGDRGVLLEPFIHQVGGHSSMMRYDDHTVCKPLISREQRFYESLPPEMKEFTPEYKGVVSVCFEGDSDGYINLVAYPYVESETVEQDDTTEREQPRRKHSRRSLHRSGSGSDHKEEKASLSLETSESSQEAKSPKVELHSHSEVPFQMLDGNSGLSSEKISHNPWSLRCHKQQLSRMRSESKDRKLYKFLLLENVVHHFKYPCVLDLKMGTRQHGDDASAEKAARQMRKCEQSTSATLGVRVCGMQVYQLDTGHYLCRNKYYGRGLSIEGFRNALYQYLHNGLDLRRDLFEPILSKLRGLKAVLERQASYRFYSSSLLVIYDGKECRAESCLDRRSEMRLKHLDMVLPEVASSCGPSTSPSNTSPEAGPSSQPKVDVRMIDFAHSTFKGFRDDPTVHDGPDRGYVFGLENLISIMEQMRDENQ
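ADP-Glo luminescence measures ADP made by human IP6K1 during a 2 h RT reaction with ATP/IP6 (mix at 1.3 mM/130 uM); top library doses 57.5 and 19.1 uM final.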
SNCA expr inhib: reduces expression of the alpha-synuclein gene; HEK-293 SNCA-luciferase knock-in, luminescence, 24 h; Potency, µM (series often up to 57.2 µM), without a hit: at the highest dose activity change, negative = inhibition, hits mostly inhibitors; 140,000 tested, 0.17% active; AID 1671194;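 note: potency is the fitted concentration of half-maximal effect; plate controls were DMSO cells for no effect and cell-free wells for full effect; nearly all actives have a fitted effect of over 45% in size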
KDM5B inhibitor: blocks human KDM5B histone demethylase activity; KDM5B demethylase, FDH-coupled NADH fluorescence (FDH is formaldehyde dehydrogenase); Potency, µM (series often up to 57.7 µM), most hits filed as inhibitors; 220,000 tested, 2.6% active; AID 1347165; note: potency is the fitted concentration of half-maximal effect; 0% is about no effect; nearly all actives have a fitted effect of over 70% in size
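Compound dilutions met 200 nM (final) KDM5BΔAP for 10 min at room temperature before substrate addition. The substrate mix held 12.5 µM H3K4me3 with cofactors 25 µM α-ketoglutarate and 50 µM Fe²⁺. NADH signal gain over 30 min defined activity.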
IP6K1 inh cnf: human IP6K1 inhibition, confirmatory; shares compounds with IP6K1 inhibitor; recombinant IP6K1 kinase, ADP-Glo luminescence, 2 h; Potency, µM (highest dose often 49 µM), without a hit: at the highest dose activity change, negative = inhibition, most hits filed as inhibitors; 1,200 tested, 13% active; AID 1645852; note: potency is the fitted concentration of half-maximal effect; % is set by controls: 0 for no effect and ±100 for the full control effect; nearly all actives have a fitted effect of over 65% in size
* hit, by the source's call; i = inactive; ? = inconclusive; . = not tested or not shown; ! = not confirmed by another sample; [ ] = dose if it differs, or a comment. A selection: hits, their analogues and other compounds. The true share with any hit is near 3%. Unless noted, calls come from the whole dose curve; as a rule, active = well fitted curve in the direction sought with a large enough effect; inconclusive = small, poorly fitted or top-dose-only effect, or another doubt; inactive = no such curve, though single readings can be large; an effect the other way counts as inactive or inconclusive.

SMILES	SNCA viab count	IP6K1 inhibitor	SNCA expr inhib	KDM5B inhibitor	IP6K1 inh cnf
CC(=O)Nc1cccc(-c2nnc(SCC(=O)c3cc([N+](=O)[O-])ccc3Cl)o2)c1	?	-31.0*	-5.6%	?	?
C[C@@H]1CN(C(=O)c2cnc3c(O)cccn3c2=O)CC[C@@]1(O)C1CCC1	17.2%	-28.3*	17.6%	31.6µM*	-11.0%
O=[S+]([O-])(c1cccs1)N1CC(N2CCc3ccccc32)C1	-0.9%	-5.3	35.7%	?	.
CCc1ccc(NC(=O)CN(c2ccc(OC)cc2)S(=O)(=O)c2c(C)[nH]c(=O)[nH]c2=O)cc1	13.5%	-30.7*	-17.1%	i[11.5 µM]	-3.0%
Cn1ncc2c(C(=O)NCCc3c[nH]c4ccccc34)cc(-c3ccc(C(F)(F)F)cc3)nc21	.	-5.7	.	.	.
CCN(CC)C(=O)CCc1c(C)nn(-c2ccccc2)c1Oc1ccc(F)cc1F	-17.5%	12.0	-27.9%	i	.
C#CCNC(=O)C1CCN(C(=O)c2ccc(-c3cccs3)cc2)CC1	.	-0.5	.	.	.
COc1ccc(-c2ccc3c(c2)C(=O)N2CC[C@H](NC(=O)c4cccs4)[C@H]2C(=O)N3)cc1	3.7%	-8.0	20.3%	?	.
CSc1ccc(CCNC(=O)c2cnc3c(C)cccn3c2=O)cc1	13.0%	-28.7*	30.8%	i	-21.2%
COc1ccc(NC(=O)c2[nH]nc3c2CSc2ccccc2-3)c(OC)c1	7.8%	-43.8*	6.9%	i	-5.6%
COc1ccc(N2CCN(CC(O)COc3ccc(C(C)(C)C)cc3)CC2)cc1 (stereo not given)	-6.2%	-28.7*	2.7%	?	-9.3%
Cc1c(O)nc(SCC(=O)Nc2ccc(Cl)cc2Cl)n(-c2ccc(F)cc2)c1=O	16.1%	-26.7*	-2.7%	i	?
c1ccc2cc(-c3nc(C4CCOC4)no3)ncc2c1 (stereo not given)	3.2%	7.3	-24.5%	?	.
Cc1cnc(C(=O)NC(c2ccccc2)c2ccccn2)cn1 (stereo not given)	.	.	.	i	.
Cc1ccc(F)c(C(=O)N[C@H](Cc2ccccc2)C2CC(O)C2)c1Cl (stereo not given in full)	5.8%	-34.5*	54.7%	i	-11.1%
c1coc(CNCc2cccc3[nH]ccc23)c1	.	.	.	i	.
O=S(=O)(NCc1ccc(Cl)cc1)c1ccc(N2CCCCS2(=O)=O)cc1	9.2%	20.3	?	i	.
Oc1cccc(-c2nc(N3CCOCC3)c3oc4ncccc4c3n2)c1	-8.9%[87.6 µM]	.	?	.	?
CN(C)CCN(C)C(=O)c1cc(-c2ccccc2F)cc2c1OCCN2Cc1cccnc1	-17.0%	-19.9	-1.1%	i	.
CN(C)[C@H]1CCCCN(C(=O)c2cnc3ccccn3c2=O)C1	2.0%	-34.5*	18.8%	31.6µM*	17.5%
O=C(CCc1ccc(-c2ccc(Cl)cc2)[nH]1)N1CC[C@H](CO)[C@H](O)C1	-6.2%	-2.8	33.8%	?	.
COc1cccc(C2c3c(oc4ccc(C)cc4c3=O)C(=O)N2CCCN2CCOCC2)c1OC (stereo not given)	-3.4%	-25.1*	-5.7%	i	-2.1%
CCCCOC(=O)/C(C#N)=C/c1ccc(-c2ccc(Br)cc2)o1	8.7%	-30.7*	38.6%	i	9.4%
Cc1cc(NC(=O)c2cccc(NC(=O)/C=C/CN(C)C)c2)ccc1Nc1nccc(-c2cccnc2)n1	-30.8%	-34.0*	.	.	?
CCC1(C)Cc2c(sc3nc(SC)n(-c4ccc(C)cc4)c(=O)c23)CO1 (stereo not given)	10.5%	-50.1*	5.6%	i	21.9%
SMILES	SNCA viab count	IP6K1 inhibitor	SNCA expr inhib	KDM5B inhibitor	IP6K1 inh cnf
CCOc1ccc(-c2cnc(NCc3ccc(OC)cc3OC)n2C)cc1	-5.7%	-25.4*	-4.6%	?	-12.0%
Cc1ccc(C)c(N2CCN(c3ccc(NC(=O)c4cccs4)cc3C(=O)O)CC2)c1	0.7%	-32.6*	19.8%	?	?
Cc1ccc(S(=O)(=O)c2[nH]c(-c3ccccc3)nc2SCC(=O)O)cc1	-0.6%	-25.6*	-28.8%	i	-4.8%
COc1ccccc1C(=O)NC1CCN(c2ccnc3ccnn23)C1 (stereo not given)	?	13.1	-18.8%[87.6 µM]	.	.
CCOC(=O)c1csc(Nc2ccc(Cl)cc2)n1	-11.5%	-26.6*	.	.	?
O=C(Nc1ccc(F)cc1)c1cccn2nccc12	10.5%[87.6 µM]	-1.0	35.0%[87.6 µM]	i	.
